Results from the supplement of paper PMC6555819.

Key:
Test in all cases: PBM binding z-score (relative to random genomic background probes); higher = stronger binding; sequences stand for … in GC…GCGATTGACAGCGTAGAATGAAGG
[1] = tested on: RARb homodimer (NR concentration 270 nM)
Method in brief: (§1)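 The probes on custom Agilent 4×180K protein-binding microarrays were double-stranded, with 34-nt variable regions bearing direct-repeat seeds, single-nucleotide variants, half-site ablations and random human genomic background sequences. Incubation lasted 1 h with ligand-free nuclear receptor dimers in PBS pH 7.4, 2% milk, 0.02% Triton X-100, 1 mM DTT, 0.2 mg/mL BSA and 0.4 mg/ml salmon testes DNA. Antibodies against each partner (one per run) detected bound dimers, and fluorescence scans were regression-normalized. Binding z-scores take the random background probes as reference.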

[2] = tested on: RARg:RXRa (NR concentration 270 nM, RXRa partner concentration 90 nM)
Method in brief: as §1

[3] = tested on: RARg homodimer (NR concentration 270 nM)
Method in brief: as §1

[4] = tested on: RXRa DBDmut IVT, anti-RXR (DBD mutation: RXRa K156A/R161A, NR concentration 90 nM)
Method in brief: as §1

[5] = tested on: RXRa homodimer (NR concentration 180 nM)
Method in brief: as §1

[6] = tested on: THRa:RXRa (NR concentration 90 nM, RXRa partner concentration 90 nM)
Method in brief: as §1

[7] = tested on: THRa homodimer (NR concentration 90 nM)
Method in brief: as §1

[8] = tested on: VDR homodimer (NR concentration 270 nM)
Method in brief: as §1

## CCTTACGGGTCACTGACAGATTATAGCATTTGGA
[1]
  PBM binding z-score: 3.01
[2]
  PBM binding z-score: 4.96
[3]
  PBM binding z-score: 4.43
[4]
  PBM binding z-score: 2.1
[5]
  PBM binding z-score: 4.89
[6]
  PBM binding z-score: 2.38
[7]
  PBM binding z-score: 0.495
[8]
  PBM binding z-score: 0.842

## TAGCCTAGGTCATGCGGGCCAGAATAGTGTCGGC
[1]
  PBM binding z-score: 2.94
[2]
  PBM binding z-score: 4.18
[3]
  PBM binding z-score: 4.34
[4]
  PBM binding z-score: 0.571
[5]
  PBM binding z-score: 3.18
[6]
  PBM binding z-score: 3.03
[7]
  PBM binding z-score: 0.922
[8]
  PBM binding z-score: 0.435

## CCTAGTTGGTCAAGGGCACACACGCTATAGGTAC
[1]
  PBM binding z-score: 1.78
[2]
  PBM binding z-score: 1.41
[3]
  PBM binding z-score: 1.99
[4]
  PBM binding z-score: 0.232
[5]
  PBM binding z-score: 0.726
[6]
  PBM binding z-score: 1.09
[7]
  PBM binding z-score: 0.605
[8]
  PBM binding z-score: 1.09

## TCTTGTAGATCAACAAGAGGTTAAGAAAGATCGA
[1]
  PBM binding z-score: 0.756
[2]
  PBM binding z-score: 1.56
[3]
  PBM binding z-score: 0.53
[4]
  PBM binding z-score: -0.00375
[5]
  PBM binding z-score: 1.4
[6]
  PBM binding z-score: 1.22
[7]
  PBM binding z-score: -0.94
[8]
  PBM binding z-score: -0.26

## ATCTCTTGGTAACCAAGTTCAGTGAATGCCGAAC
[1]
  PBM binding z-score: 1.4
[2]
  PBM binding z-score: 0.23
[3]
  PBM binding z-score: 0.417
[4]
  PBM binding z-score: 1.2
[5]
  PBM binding z-score: 0.509
[6]
  PBM binding z-score: 0.819
[7]
  PBM binding z-score: 0.000236
[8]
  PBM binding z-score: 2.57

## CAAATTAGGTCAAAGGTCAAAGTCGAGCCAACCA
[1]
  PBM binding z-score: 5.41
[2]
  PBM binding z-score: 9.09
[3]
  PBM binding z-score: 7.57
[4]
  PBM binding z-score: 3.17
[5]
  PBM binding z-score: 10.4
[6]
  PBM binding z-score: 4.76
[7]
  PBM binding z-score: 2.4
[8]
  PBM binding z-score: 3.43

## CATACTAGGTCACCGGAAGGTCAAAGTCCGCATG
[1]
  PBM binding z-score: 5.62
[2]
  PBM binding z-score: 8.44
[3]
  PBM binding z-score: 7.45
[4]
  PBM binding z-score: 2.21
[5]
  PBM binding z-score: 6.33
[6]
  PBM binding z-score: 4.43
[7]
  PBM binding z-score: 3.31
[8]
  PBM binding z-score: 3.9
